Data on 27 compounds can be found in PubChem BioAssay AID1471 (National Center for Advancing Translational Sciences (NCATS), 2008).

The whole screen tested about 230,000 compounds, of which about 310 (0.13%) were called active. Where a call stands in place of a potency, no number is given. Roughly 2% stayed inconclusive and do not appear here. This is one part of a sample in which actives are shown more often than they occur. A number with no mark means an inactive call. Calls come from the whole dose curve; as a rule, active = well fitted activation curve with a large enough effect; inconclusive = small, poorly fitted or top-dose-only effect; inactive = no such curve, though single readings can be large or run the other way.

The test in a line: qHTS Multiplex Assay to Identify Dual Action Probes in a Cell Model of Huntington: Cytoprotection (ATP).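 For cytoprotection (ATP increase): toxic huntingtin expression switched on by the ecdysone agonist tebufenozide.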 Note: nearly all actives have a fitted effect of over 45% in size. As to conditions: PC12 HTT-Q103 induced, ATP luminescence, 40 h; series mostly up to 56.4 µM. From the text: NIH Chemical Genomics Center [NCGC]
NIH Molecular Libraries Probe Production centers Network [MLPCN]
Assay Submitter (PI): Wei Zheng
Huntington's disease is a neurodegenerative disorder caused by a trinucleotide repeat expansion in Exon 1 of the Huntingtin gene. The CAG trinucleotide encodes glutamine and polyglutamine expansions cause cell death in selective areas of the brain. Huntington polyglutamine repeats have the tendency to form aggregates which are observable in later stages of the disease. The exact nature of the aggregates, whether toxic, protective, or insignificant, is unclear.
A stable PC12 cell line containing a gene fusion of Exon 1 of the Huntingtin gene linked to GFP under the control of the inducible ecdysone promoter were used as the cell-based model of Huntington Disease for high throughput screening. Exon 1 of the Huntingtin gene contained an expansion of 103 polyglutamines (Q103) which, when expressed, caused cell death and distinct, bright GFP aggregates. The amount of cell death and the size and intensity of GFP aggregates increased over time and induction level. The cell death were quantified with a measurement of ATP content in the cells. A maximal 40-50% of cell death was observed when the Huntington gene was induced in this cell line.
We optimized this assay in a homogeneous 1536 well format. A quantitative high throughput screen (qHTS) was conducted on the PC12 cells which were induced to express the toxic fusion construct. Small molecules which prevented cell death were identified by using a luminescent ATP quantification method (Perkin Elmer's ATPlite).
PC12 cells stably containing a construct with an ecdysone inducible promoter expressing GFP fused to the exon 1 of HTTQ103 (Huntington protein which containing a 103 ployglutamine expansion) were used.
NCGC Assay Protocol Summary:
Sequence, Parameter, Description
1, Reagent, 5 uL 1500 cells/well 1536 TC treated White clear bottom plate
2, Compound, 23 nL Tebufenozide inducer (100 nM final) to all columns
3, Compound, 23 nL 40 uM to 0.5 nM Libraries
5, Reagent, 5 ul ATPLite cell death assay reagent
6, Detector, 4 sec integration with a Viewlux Luminescent
Media consisted of phenol red free DMEM + 5% equine serum (Hyclone # SH30072.03 ), 5% supplemented Bovine Calf Serum (Hyclone # SH30074.03 ), 1x pen/strep, no G418
Control columns: 1 = DMSO, 2= 2 uM teb dilns (1:1), 4 = 100 nM Teb inducer. Sample columns received 100 nM Teb.
(Quantitative high-throughput screening tests each substance at several concentrations.)
Turning to `CCC(C)[C@@H](N)C(=O)O` (some centres not stated), the cytoprotection (ATP increase) result was “inactive”.
Same read-out and setting: for `CC(=O)N(CC(O)CO)c1c(I)c(C(=O)NCC(O)CO)c(I)c(C(=O)NCC(O)CO)c1I` (configuration not stated) the value was “inactive”; for `C[C@@H]1C(c2ccc(F)cc2)=NN(c2ccc(Br)cc2)[C@H]1C(=O)N1CCOC1=O`, “inactive”.
With `O=C(O)CCC(=O)O`, the cytoprotection (ATP increase) entry was “inactive”.
`COc1ccc(-c2[nH]nc(-c3ccccc3)c2-c2nc3ccccc3[nH]2)cc1`: the cytoprotection (ATP increase) result is “inactive”.
As for `CC(OC(=O)CNS(=O)(=O)/C=C/c1ccccc1)C(=O)Nc1ccc(S(=O)(=O)N2CCCC2)cc1` (configuration not stated), the cytoprotection (ATP increase) is 15.7% [at 10 µM].
For the compound `Nc1ccc(N=Nc2ccccc2Cl)c(N)n1`, the cytoprotection (ATP increase) is 7.07% [at 10 µM].
As to `COC(=O)N1C(/C=C/C=C/c2ccc(OC)cc2)=Cc2ccccc2C1CC(C)=O` (configuration not stated), the cytoprotection (ATP increase) is -21.1% [at 10 µM].
For `CCCCCCCC/C=C\CCCCCCCC(=O)OC[C@H](CO)OC(C)=O`, the cytoprotection (ATP increase) result was “inactive”.
As for `CCCCC/C=C\CC1OC1CCCCCCCC(=O)O` (configuration not stated), the cytoprotection (ATP increase) entry is “inactive”.
Take `CCOC(=O)CCNC(=O)N1CCCC(C(=O)c2ccccc2SC)C1` (configuration not stated): the cytoprotection (ATP increase) is 2.06% [at 10 µM].
Consider `CCn1c(-c2ccoc2C)n[nH]c1=S`, for which the Potency is 5.62 µM (active).
Take `COc1ccc2c(c1)O[C@@H](c1ccc3c(c1)OCO3)[C@H](OC(=O)NCc1ccco1)C2=O`: the cytoprotection (ATP increase) result was “inactive”.
Take `COC(=O)C1=C(C(=O)OC)[C@@H]2N(C)c3ccccc3[C@@]23C[C@@H](C(=O)OC)N(S(=O)(=O)c2ccc(Br)cc2)C3=N1`: the cytoprotection (ATP increase) is 7.44% [at 10 µM].
For the compound `COc1ccccc1N1CCN(C(=O)CN(Cc2ccc(Cl)cc2)S(C)(=O)=O)CC1`, the cytoprotection (ATP increase) result was “inactive”.
Turning to `O=C(NCCSCc1ccccc1)c1ccc(Cl)c(S(=O)(=O)N2CCOCC2)c1`, the Potency is 0.398 µM (active).
For the compound `O=C(O)C[C@@H]1NC(=O)[C@H](Cc2ccccc2)NC1=O`, the cytoprotection (ATP increase) result is “inactive”.
As to `COc1ccccc1CN(C)c1nnnn1-c1ccccc1`, the cytoprotection (ATP increase) result is “inactive”.
With `CCN1C(=O)N[C@@H](CCc2ccccc2)C(C(=O)OC)=C1C`, the cytoprotection (ATP increase) was -1.46% [at 10 µM].
Same read-out and setting: for `COc1ccc(CCCOC(Cn2ccnc2)c2ccc(OC)cc2)cc1` (configuration not stated) the value was “inactive”; for `CCCN(CCc1ccccc1)C1CCc2c(O)cccc2C1` (configuration not stated), “inactive”; for `CCCCCCCC1=Cc2ccc(F)cc2C(C(C(=O)OC)C(=O)OC)N1C(=O)OC` (configuration not stated), “inactive”.
On to `Cc1cc(=O)oc(C)c1C(=O)NCCN(C)Cc1ccccc1`, for which the cytoprotection (ATP increase) result was “inactive”.
Turning to `COC(=O)C(C(=O)OC)C1c2ccccc2C=C(C2CC2)N1C(=O)OC` (configuration not stated), the cytoprotection (ATP increase) entry was “inactive”.
On to `C/C=C1\C2C=C(C)CC1(N)c1ccc(=O)[nH]c1C2` (configuration not stated), for which the cytoprotection (ATP increase) result was “inactive”.
Turning to `CC(=O)Oc1ccccc1C1=NN(C(C)=O)C(c2ccccc2)C1` (configuration not stated), the cytoprotection (ATP increase) entry is “inactive”.
Regarding `C=CCC1CCC(=O)N2CCCC12` (configuration not stated), the cytoprotection (ATP increase) is 30.3% [at 96.6 µM].
